Test results from ChEMBL document CHEMBL4513146, “CO-ADD screening of Karazin Kharkiv National University (Ukraine) compounds”.
Potency and affinity values are given separately.

Each compound was assayed on Klebsiella pneumoniae. Settings: Concentration 32 ug.mL-1;; ASSAY_TEST Inhibition of Bacterial Growth; detection method Absorption (OD600); MEDIA CAMHB; plate type 384well; NBS; CORNING #3640; time 18 hr.

Row | SMILES | Inhibition
1 | COc1cccc(CN(c2ccc(Cl)cc2)S(=O)(=O)c2ccc3nncn3c2)c1 | 6.15%
2 | COc1ccc(C(=O)CSc2nnc3c(=O)n(-c4cccc(OC)c4)ccn23)cc1 | 12.72%
3 | Cc1ccc(NC(=O)Cn2c(=O)c3nnc(C)n3c3ccccc32)cc1F | 7.95%
4 | CCc1ccccc1Sc1nccn2c(=O)n(CC(=O)Nc3cc(C)ccc3C)nc12 | 13.72%
5 | O=C(CSc1nnc2c(=O)n(Cc3ccc(F)cc3)ccn12)NCC1CCCO1 (stereo not drawn) | 11.7%
6 | COc1ccc(-c2cc3c4nnc(SCC(=O)Nc5ccccc5Cl)n4ccn3n2)cc1 | 1.23%
7 | COc1ccc(NC(=O)c2ccc3nn(CC(=O)Nc4ccc5c(c4)OCCO5)c(=O)n3c2)cc1 | 2.24%
8 | CCOc1ccc(-n2ccn3c(SC(CC)C(=O)Nc4cc(F)ccc4F)nnc3c2=O)cc1 (stereo not drawn) | 11.22%
9 | Cc1cc(C)cc(Nc2nc(C)cc3nn(CC(=O)Nc4ccc(F)cc4F)c(=O)n23)c1 | 15.5%
10 | Cc1cc(C)cc(N(Cc2ccccc2)S(=O)(=O)c2cccn3cnnc23)c1 | -6.91%
11 | Cc1ccc(-c2ccc3nnc(CCC(=O)NCc4ccc(Br)cc4)n3n2)cc1 | 19%
12 | O=C(Cn1nc2c(Oc3ccc(Cl)cc3)nccn2c1=O)Nc1ccc2c(c1)OCO2 | 8.17%
13 | O=C(Cn1nc2c(Sc3cccc(F)c3)nccn2c1=O)N1CCN(c2ccccc2)CC1 | 4.19%
14 | O=C(Cn1nc2c(SC3CCCCC3)nccn2c1=O)Nc1ccc(Br)cc1 | 6.54%
15 | Cc1cc2nn(CC(=O)Nc3cccc(F)c3)c(=O)n2c(Nc2ccc(F)c(C)c2)n1 | 7.53%
16 | Cc1ccc(-c2cc3c4nn(CC(=O)Nc5ccc6c(c5)OCO6)c(=O)n4ccn3n2)cc1C | 2.27%
17 | O=C(Cn1nc2ccc(SCc3ccc(Cl)cc3)nn2c1=O)NCc1ccccc1 | 6.87%
18 | COc1ccc(-n2ccn3c(-c4cccc([N+](=O)[O-])c4)nnc3c2=O)cc1 | 3.7%
19 | Cc1ccccc1CSc1nnc2c(=O)n(-c3ccc(F)c(F)c3)ccn12 | 9.65%
20 | CCc1nnc2c(SCC(=O)Nc3cc(Cl)ccc3OC)nc3ccccc3n12 | 11.61%

Row | SMILES | Inhibition
21 | COc1ccc(NC(=O)c2ccc3nn(CC(=O)Nc4ccc(C(C)=O)cc4)c(=O)n3c2)cc1 | 4.63%
22 | C=Cc1ccc(CSc2nnc3c(=O)n(-c4cccc(OC)c4)ccn23)cc1 | 9.99%
23 | CC(C)c1nnc2c(SCC(=O)Nc3ccc4c(c3)OCO4)nc3ccccc3n12 | 4.73%
24 | Cc1ccc(-c2ccc3nn(CC(=O)Nc4ccc(C#N)cc4)c(=O)n3n2)cc1C | 8.41%
25 | CCCCOc1ccc(-c2cc3c4nnc(SCC(=O)N(CC)c5ccccc5)n4ccn3n2)cc1 | 16.4%
26 | CCOc1ccc(C(=O)CSc2nnc3c(=O)n(-c4cccc(OC)c4)ccn23)cc1 | 2.62%
27 | COc1ccc(NC(=O)Cn2nc3c(N4CCOCC4)nccn3c2=O)cc1Cl | -0.16%
28 | Cc1ccccc1Oc1nccn2c(=O)n(CC(=O)Nc3cc(Cl)ccc3Cl)nc12 | 4.89%
29 | CCc1nnc2c(=O)n(CC(=O)Nc3ccc(Br)cc3F)c3ccccc3n12 | 8.6%
30 | CCc1nnc2c(S(=O)(=O)N(Cc3ccc(C)cc3)c3ccc(C(C)C)cc3)cccn12 | 10.84%
31 | Cc1ccc(Cn2nc3c(=O)n(-c4cccc(Cl)c4C)ccn3c2=O)cc1 | 10.23%
32 | O=C(CSc1nnc2n(CC3CCCO3)c(=O)c3sccc3n12)Nc1ccc(F)cc1Cl (stereo not drawn) | 1.23%
33 | CCOc1ccc(NC(=O)Cn2nc3c4cc(-c5ccc(C)c(C)c5)nn4ccn3c2=O)cc1 | 8.27%
34 | Cc1nnc2c(=S)[nH]c3ccccc3n12 | 21.93%
35 | Cc1cc2nn(CC(=O)Nc3ccc(F)c(F)c3)c(=O)n2c(Nc2ccc(C)c(F)c2)n1 | 13.08%
36 | CSc1cccc(NC(=O)Cn2nc3ccc(C(=O)NCc4ccccc4)cn3c2=O)c1 | 7.41%
37 | O=C(Cn1nc2ccc(Sc3cccc(F)c3)nn2c1=O)NCc1ccc(Cl)cc1 | 0.3%
38 | O=c1n(Cc2cccc(C(F)(F)F)c2)nc2c(S(=O)(=O)N3CCCC3)cccn12 | 13.65%
39 | COc1cccc(CNC(=O)CCc2nnc3ccc(-c4ccc(C)cc4)nn23)c1 | 5.64%

Each compound was assayed on Candida albicans. Settings: Concentration 32 ug.mL-1; ASSAY_TEST Inhibition of Fungal Growth; detection method Absorption (OD530).

Row | SMILES | Inhibition
40 | COc1cccc(CN(c2ccc(Cl)cc2)S(=O)(=O)c2ccc3nncn3c2)c1 | 2.49%
41 | COc1ccc(C(=O)CSc2nnc3c(=O)n(-c4cccc(OC)c4)ccn23)cc1 | 5.69%
42 | Cc1ccc(NC(=O)Cn2c(=O)c3nnc(C)n3c3ccccc32)cc1F | 2.03%
43 | CCc1ccccc1Sc1nccn2c(=O)n(CC(=O)Nc3cc(C)ccc3C)nc12 | 1.62%
44 | O=C(CSc1nnc2c(=O)n(Cc3ccc(F)cc3)ccn12)NCC1CCCO1 (stereo not drawn) | 1.72%
45 | COc1ccc(-c2cc3c4nnc(SCC(=O)Nc5ccccc5Cl)n4ccn3n2)cc1 | 2.61%
46 | COc1ccc(NC(=O)c2ccc3nn(CC(=O)Nc4ccc5c(c4)OCCO5)c(=O)n3c2)cc1 | 1.62%
47 | CCOc1ccc(-n2ccn3c(SC(CC)C(=O)Nc4cc(F)ccc4F)nnc3c2=O)cc1 (stereo not drawn) | 0.62%
48 | Cc1cc(C)cc(Nc2nc(C)cc3nn(CC(=O)Nc4ccc(F)cc4F)c(=O)n23)c1 | 32.59%
49 | Cc1cc(C)cc(N(Cc2ccccc2)S(=O)(=O)c2cccn3cnnc23)c1 | 1.52%
50 | Cc1ccc(-c2ccc3nnc(CCC(=O)NCc4ccc(Br)cc4)n3n2)cc1 | 1.12%
51 | O=C(Cn1nc2c(Oc3ccc(Cl)cc3)nccn2c1=O)Nc1ccc2c(c1)OCO2 | 2.32%
52 | O=C(Cn1nc2c(Sc3cccc(F)c3)nccn2c1=O)N1CCN(c2ccccc2)CC1 | 0.68%
53 | O=C(Cn1nc2c(SC3CCCCC3)nccn2c1=O)Nc1ccc(Br)cc1 | 6.38%
54 | Cc1cc2nn(CC(=O)Nc3cccc(F)c3)c(=O)n2c(Nc2ccc(F)c(C)c2)n1 | 6.76%
55 | Cc1ccc(-c2cc3c4nn(CC(=O)Nc5ccc6c(c5)OCO6)c(=O)n4ccn3n2)cc1C | 33.95%
56 | O=C(Cn1nc2ccc(SCc3ccc(Cl)cc3)nn2c1=O)NCc1ccccc1 | 25.95%
57 | COc1ccc(-n2ccn3c(-c4cccc([N+](=O)[O-])c4)nnc3c2=O)cc1 | 0.19%
58 | Cc1ccccc1CSc1nnc2c(=O)n(-c3ccc(F)c(F)c3)ccn12 | 4.14%
59 | CCc1nnc2c(SCC(=O)Nc3cc(Cl)ccc3OC)nc3ccccc3n12 | 1.63%

Row | SMILES | Inhibition
60 | COc1ccc(NC(=O)c2ccc3nn(CC(=O)Nc4ccc(C(C)=O)cc4)c(=O)n3c2)cc1 | 12.89%
61 | C=Cc1ccc(CSc2nnc3c(=O)n(-c4cccc(OC)c4)ccn23)cc1 | 4.25%
62 | CC(C)c1nnc2c(SCC(=O)Nc3ccc4c(c3)OCO4)nc3ccccc3n12 | -0.7%
63 | Cc1ccc(-c2ccc3nn(CC(=O)Nc4ccc(C#N)cc4)c(=O)n3n2)cc1C | 3.47%
64 | CCCCOc1ccc(-c2cc3c4nnc(SCC(=O)N(CC)c5ccccc5)n4ccn3n2)cc1 | 5.05%
65 | CCOc1ccc(C(=O)CSc2nnc3c(=O)n(-c4cccc(OC)c4)ccn23)cc1 | 7.56%
66 | COc1ccc(NC(=O)Cn2nc3c(N4CCOCC4)nccn3c2=O)cc1Cl | 2.64%
67 | Cc1ccccc1Oc1nccn2c(=O)n(CC(=O)Nc3cc(Cl)ccc3Cl)nc12 | 2.23%
68 | CCc1nnc2c(=O)n(CC(=O)Nc3ccc(Br)cc3F)c3ccccc3n12 | 6.85%
69 | CCc1nnc2c(S(=O)(=O)N(Cc3ccc(C)cc3)c3ccc(C(C)C)cc3)cccn12 | 9.31%
70 | Cc1ccc(Cn2nc3c(=O)n(-c4cccc(Cl)c4C)ccn3c2=O)cc1 | 6.45%
71 | O=C(CSc1nnc2n(CC3CCCO3)c(=O)c3sccc3n12)Nc1ccc(F)cc1Cl (stereo not drawn) | -2.01%
72 | CCOc1ccc(NC(=O)Cn2nc3c4cc(-c5ccc(C)c(C)c5)nn4ccn3c2=O)cc1 | 0.04%
73 | Cc1nnc2c(=S)[nH]c3ccccc3n12 | -0.01%
74 | Cc1cc2nn(CC(=O)Nc3ccc(F)c(F)c3)c(=O)n2c(Nc2ccc(C)c(F)c2)n1 | 3.82%
75 | CSc1cccc(NC(=O)Cn2nc3ccc(C(=O)NCc4ccccc4)cn3c2=O)c1 | 7.13%
76 | O=C(Cn1nc2ccc(Sc3cccc(F)c3)nn2c1=O)NCc1ccc(Cl)cc1 | 1.92%
77 | O=c1n(Cc2cccc(C(F)(F)F)c2)nc2c(S(=O)(=O)N3CCCC3)cccn12 | 1.01%
78 | COc1cccc(CNC(=O)CCc2nnc3ccc(-c4ccc(C)cc4)nn23)c1 | 2.05%
